“And” between values parts separate entries of the source, which are not always exact repeats. Equal values may be shown once. Inconclusive results are not listed. Unmarked numbers belong to inactive results. The source made the active and inactive calls. Calls follow the shape of the dose curve; as a rule, active = well fitted inhibition curve with a large enough effect; inconclusive = small, poorly fitted or top-dose-only effect; inactive = no such curve, though single readings can be large or run the other way.
Potency is read from the fitted curve at half-maximal effect.

Cruzipain (Trypanosoma cruzi), sequence (P25779 123-467 limits assumed): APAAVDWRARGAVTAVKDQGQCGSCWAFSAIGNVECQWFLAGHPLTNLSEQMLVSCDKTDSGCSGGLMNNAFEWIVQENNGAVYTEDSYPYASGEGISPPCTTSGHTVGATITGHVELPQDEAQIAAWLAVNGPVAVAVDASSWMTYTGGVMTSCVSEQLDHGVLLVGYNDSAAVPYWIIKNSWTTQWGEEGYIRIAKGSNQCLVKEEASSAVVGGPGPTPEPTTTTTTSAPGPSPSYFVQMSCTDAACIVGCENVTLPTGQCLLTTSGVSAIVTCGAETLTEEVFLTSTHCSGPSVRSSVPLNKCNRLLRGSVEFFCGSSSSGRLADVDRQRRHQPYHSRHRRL

This assay addresses Cruzipain (Trypanosoma cruzi) (UniProt P25779). Briefly: Confirmation qHTS Assay for Inhibitors of Cruzain. Also: nearly all actives have a fitted effect of over 40% in size.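 As to activity change, negative = inhibition: plate controls were uninhibited enzyme control for no effect and buffer wells lacking enzyme for full effect.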 As to conditions: purified cruzain, Z-FR-AMC fluorescence, 0.01% Triton. The procedure:
Cruzain is a cysteine protease from the tropical parasite Trypanosoma cruzi. This assay protocol is a follow-up and confirmation of related AID 1478 (qHTS Assay for Promiscuous and Specific Inhibitors of Cruzain -- with detergent). Cruzain was assayed by the use of fluorogenic coumarin-based substrate Z-FR-AMC: proteolytic cleavage releases AMC, whose fluorescence is measured at 360 nm excitation and 450 nm emission. Purified cruzain was supplied by the labs of Prof. James McKerrow and Brian Shoichet, UC San Francisco. This assay had 0.01% Triton X-100 concentration. See following references for additional details: Jadhav A, et al. J Med Chem. 2010 Jan 14;53(1):37-51. Mott BT, et al. J Med Chem. 2010 Jan 14;53(1):52-60. Assay Provider: Shoichet, Brian; University of California, San Fancisco Screening Center PI: Austin, C.P. Screening Center: NIH Chemical Genomics Center [NCGC]
Buffer: 100 mM Sodium Acetate, pH 5.5, 5 mM DTT, Triton X-100 concentration: 0.01%. Reagents/Controls: Buffer in columns 3 and 4 as negative control (no enzyme). Substrate solution: 2 uM final concentration of Z-FR-AMC (catalog number I-1160, Bachem) dispensed throughout the plate. Enzyme: 1.5 nM Cruzain final concentration in columns 1, 2, 5-48. Column 1 is neutral (100% activity). Column 2 contained titration of covalent inhibitor K11777, starting concentration 1 mM, then 1:2 dilution in duplicate). Assay Steps: Three uL of enzyme or buffer were dispensed to 1536-well Greiner black solid bottom plates. Compounds and controls (23 nL) were transferred via Kalypsys PinTool. The plates were incubated for 15 min at room temperature, and then 1 uL of substrate solution was added to start the reaction. The plates were immediately transferred to and read 4 times every 30 seconds for 2 min on ViewLux High-throughput CCD imager (Perkin-Elmer) using 360 nm excitation and 450 nm emission fluorescence protocol. The fluorescence intensity difference between the third and the first time points (time lapse of 60 seconds) was used to compute reaction progress.
A general note: In qHTS, concentration-response curves come from the screen itself.
Consider `N#CCSc1nc2scc(-c3cccs3)c2c(=O)n1CCc1ccccc1`, for which the activity change, negative = inhibition was -7.68%.

Turning to `Cc1ccc(C(=O)C(OC(=O)CNC(=O)COc2ccccc2C)c2ccccc2)cc1` (stereo not given), the Potency was 3.16 µM (active).

With `Nc1ccc2c(c1)C(=O)C(=O)c1ccccc1-2`, the activity change, negative = inhibition is -54.3%.

`O=C(CSc1nnc(-c2ccco2)c(-c2ccco2)n1)Nc1ccccc1`: the Potency is 12.6 µM (active).

Consider `CC(C)(C)OC(=O)NCC(=O)NNC(=O)c1nc2ccccc2[nH]1`, for which the activity change, negative = inhibition was 2.49%.

As to `COc1ccccc1-c1nn2c(-c3cc(C)[nH]n3)nnc2s1`, the activity change, negative = inhibition was -12.2%.

As for `CC(C)(C)OC(=O)NCc1nnc(C(C(=O)OCc2ccccc2)c2ccccc2)s1` (stereo not given), the activity change, negative = inhibition is -11.8%.

On to `Cc1ccc(NC(=O)c2ccc(-n3nncc3-c3ccccc3)cc2)cc1`, for which the activity change, negative = inhibition is 2.57%.

For the molecule `O=C1NN(c2ccc(Cl)c(Cl)c2)C(=O)/C1=C/c1cccc(OC(=O)c2cccs2)c1`, the Potency was 35.5 µM (active).

On to `CCn1cnc2c(NCCc3cccnc3)nc(C#N)nc21`, for which the Potency was 10 µM (active).

`CN1N/C(=C\c2ccccc2)N=C2C(=O)N(C)C(=O)N=C21`: the Potency was 1.12 µM (active).

Consider `N#Cc1nc(Nc2ccccc2)nc(NC2CCCC2)n1`, for which the Potency is 0.708 µM (active).

Take `N#Cc1nc(Nc2cc(F)cc(F)c2)nc(Nc2cc(F)cc(F)c2)n1`: the Potency is 0.0794 µM (active).

In the case of `COc1ccc(/C=N/NC(=O)c2ccc(Br)cc2)cc1Cn1cc(Cl)cn1`, the activity change, negative = inhibition was -13.6%.

For the molecule `COc1ccc(C(F)(F)F)cc1NC(=O)C(OC(=O)CNC(=O)c1ccccc1)c1ccccc1` (stereo not given), the Potency was 14.1 µM (active).

Regarding `COc1cccc(OC)c1-c1nn2c(-c3n[nH]c4c3CCC4)nnc2s1`, the activity change, negative = inhibition is -13% and -10.1%.

With `CCOc1ccc(C(=O)COC(=O)CNC(=O)C2CCCCC2)cc1`, the Potency is 3.16 µM (active).

As to `O=C(Nc1nc(-c2ccc(S(=O)(=O)N3CCCCCC3)cc2)cs1)c1cccs1`, the activity change, negative = inhibition is -3.12%.

`CCC(C(=O)NC1CCCCC1)n1c(SCc2cccc(F)c2)nc2ccncc21` (stereo not given): the Potency is 6.31 µM (active).

Turning to `CCCCNC(=O)c1ccc2nc(-c3cccs3)c(-c3cccs3)nc2c1`, the activity change, negative = inhibition is -3.05%.

With `O=C(NCCCc1nc2ccccc2n1CCOc1ccccc1)C1CCCCC1`, the activity change, negative = inhibition was -11.7%.

With `COc1ccc(OC)c(C(=O)COC(=O)CNC(=O)C2CCCCC2)c1`, the Potency is 7.08 µM (active).

On to `CC(C)Nc1nc(C#N)nc(NC(C)C)n1`, for which the Potency was 28.2 µM (active).

On to `CCCNC(=O)Cn1c(SCc2ccccc2C)nc2ccncc21`, for which the activity change, negative = inhibition was -2.3%.

Take `COc1ccc2[nH]c3c(NCCN4CCCCC4)ncnc3c2c1`: the Potency was 12.6 µM (active).

For `COc1cc(Cl)c(C)cc1NC(=O)C(OC(=O)CNC(=O)c1ccccc1)c1ccccc1` (stereo not given), the Potency was 31.6 µM (active).

On to `O=C(Cc1nnc(-c2nc3ccccc3[nH]2)o1)Nc1cc(C(F)(F)F)ccc1Cl`, for which the activity change, negative = inhibition was -0.284%.

For `Clc1ccc2[nH]c3c(NCCCN4CCOCC4)ncnc3c2c1`, the Potency is 12.6 µM (active).

For the molecule `N#Cc1nc(Nc2cc(F)cc(F)c2)c2ncn(CC(F)F)c2n1`, the Potency is 0.01 µM (active).

On to `COc1cc(NC(=O)C(OC(=O)CNC(=O)c2ccccc2)c2ccccc2)c(OC)cc1Cl` (stereo not given), for which the Potency is 11.2 µM (active).

`O=C(COC(=O)CNC(=O)C1CCCCC1)NC1CC1`: the Potency was 15.8 µM (active).

With `Cc1ccc(-c2c3c(=O)n(C)c(=O)n(C)c3cn2-n2cnnc2)cc1`, the Potency was 25.1 µM (active).

In the case of `N#Cc1nc(Nc2ccc(F)cc2)nc(NC2CCCC2)n1`, the Potency was 0.126 µM (active).

For `O=c1cc(-c2ccccc2Cl)oc2c(NS(=O)(=O)c3cc(Cl)cc(Cl)c3O)ccc(O)c12`, the Potency was 7.08 µM (active).

On to `CC(C)(C)OC(=O)Cc1nnc(-c2nc3ccccc3[nH]2)o1`, for which the activity change, negative = inhibition is -0.371%.

With `NC(N)=NCCC[C@H](NC(=O)CNC(=O)c1ccccc1)C(=O)Nc1cc(C(F)(F)F)ccc1Cl`, the activity change, negative = inhibition was -8.36%.

Regarding `Cc1ccc(C)c(CN2C(=O)c3ccccc3Sc3ccc(C(=O)NCc4ccc5c(c4)OCO5)cc32)c1`, the activity change, negative = inhibition was -8.53%.

As for `O=C(Cc1ccccc1)NCC(=O)OCC(=O)c1ccc2ccccc2c1`, the activity change, negative = inhibition is -9.73%.

As to `O=c1cc(-c2ccccc2F)nc(-c2ccccc2F)o1`, the activity change, negative = inhibition is -25.6%.

In the case of `CCc1ccc2[nH]c(=O)c(CN(Cc3cccs3)Cc3nnnn3Cc3ccccc3)cc2c1`, the activity change, negative = inhibition was -18.5%.

(Values after PubChem BioAssay AID2158 (National Center for Advancing Translational Sciences (NCATS), 2009).)
